DAX1 inh-1: DAX1 (NR0B1) inhibitors, primary screen, cell-based, HEK293, Gal4-DAX1, luciferase luminescence. AID 504766, 2011. actives 0.99% (n = 340,000). Nuclear receptor subfamily 0 group B member 1 (Homo sapiens), P51843. inhibition, % at 6.75 µM. HEK293 Gal4-DAX1 luciferase reporter;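 active means inhibition above the mean over all tested compounds plus 3 SD, cut at about 4.2% in these data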;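 further: inhibition shows as a rise in luminescence from relieved DAX1 repression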
Target sequence (P51843 207-470 limits assumed): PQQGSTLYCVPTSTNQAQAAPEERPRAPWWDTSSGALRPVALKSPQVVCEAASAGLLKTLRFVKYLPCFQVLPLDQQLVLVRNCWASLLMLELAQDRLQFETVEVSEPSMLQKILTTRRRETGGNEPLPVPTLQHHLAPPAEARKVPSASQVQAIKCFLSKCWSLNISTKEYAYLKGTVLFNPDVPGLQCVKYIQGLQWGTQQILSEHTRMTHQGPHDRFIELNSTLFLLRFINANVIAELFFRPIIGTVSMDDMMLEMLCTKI
hgDAF-12 ag: H. glycines DAF-12 receptor agonists, primary screen, cell-based, luminescence, HEK293, GAL4 fusion, UAS-luciferase; activation, % at 6.8 µM; HEK293 GAL4-hgDAF12 UAS-luciferase reporter, agonist luminescence; normalized to butyrate control; AID 687014, 2013; Nuclear hormone receptor DAF-12 (Heterodera glycines), GAL4 fusion; actives 1.8% (n = 370,000);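 active means activation above a cutoff set at the mean of all screened compounds plus 3 SD, cut at about 10% in these data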
DAX1 inh-2: DAX1 (NR0B1) inhibitors on StAR promoter, primary screen, cell-based, luminescence, SF-1 (NR5A1), full-length DAX-1. HEK293T StAR-luciferase reporter, SF-1/DAX-1 repression relief. AID 652010, 2013. inhibition, % at 6.8 µM. actives 1.1% (n = 370,000);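 active means inhibition above the mean over all tested compounds plus 3 SD, cut at about 3.6% in these data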;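 further: higher inhibition means more luminescence from relief of DAX-1 repression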
ssDAF12 agonist: S. stercoralis DAF-12 nuclear receptor activators, primary screen, cell-based, luminescence, HEK293, GRIP1 co-expression, lit1-tk-luc; Nuclear hormone receptor DAF-12 (Strongyloides stercoralis); actives 1% (n = 370,000); activation, % at 6.8 µM; HEK293 ssDAF-12/GRIP1 lit1-tk-luc reporter; % of 3 µM dafachronic acid response;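 active means activation above the mean over all tested compounds plus 3 SD, cut at about 0.9% in these data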
hcDAF12 agonist: H. contortus DAF-12 nuclear receptor activators, primary screen, cell-based, luminescence, HEK293, lit1-tk-luc reporter. actives 1.4% (n = 370,000). HEK293 hcDAF-12 lit1-tk-luc reporter; 0% DMSO, 100% Δ7-dafachronic acid. activation, % at 6.8 µM;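 active means activation above the mean of all tested compounds plus 3 SD, cut at about 5.5% in these data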
hgDAF12 conf: H. glycines DAF-12 receptor agonists, confirmation, cell-based, luminescence, HEK293, GAL4-LBD fusion | shares compounds with hgDAF-12 ag | HEK293 GAL4-hgDAF12 luciferase reporter, agonist mode; percent of butyrate response | activation, % at 6.8 µM | actives 80% (n = 3,300) | AID 743050, 2013;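 active means mean activation over triplicate wells above the hit cutoff derived from the earlier primary screen, cut at about 11% in these data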
LXR ag 2: LXR agonists, Gal4 luciferase reporter, confirmation, counter-screen for hgDAF-12 agonist project, cell-based, luminescence, HEK293, H. glycines campaign | shares compounds with hgDAF-12 ag | 24 h | activation, % at 6.8 µM | 3,300 tested, under 10 active;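 active means mean activation of the triplicate above a set limit carried over from the primary screen, none filed active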
Each line names hits and unclear results; the compound was inactive in the other large screens (follow-up assays come after a bar, where shown). Rows were chosen to be rich in hits. Some 4.1% of all compounds tested hit in one or more screens of this group.

C#CCN(Cc1ccco1)C(=O)c1nnc2c3ccccc3n(S(=O)(=O)c3ccc(C)cc3)c2n1	none (no result: DAX1 inh-1)
Cc1cc(=O)oc2cc(OCC(=O)Nc3nccs3)ccc12	hgDAF-12 ag 19.5 | hgDAF12 conf 17.8 | LXR ag 2 inactive
CCOC(=O)CC[C@@]1(C(=O)OCC)C[C@@H](CC(=O)N2CCCC2)C(=O)N2CCCC=C21	none (no result: DAX1 inh-1)
Oc1[nH]c2ccccc2c1N=Nc1nncc2ccccc12	hgDAF-12 ag 16 | hgDAF12 conf 12 | LXR ag 2 inactive
COc1cccc(COc2ccc3c(C)cc(=O)oc3c2)c1	hgDAF-12 ag 16.5 | hgDAF12 conf 14.3 | LXR ag 2 inactive
O=C1NC(=NCc2ccccc2)S/C1=C/c1ccc(O)cc1	none
O=C(Nc1ccc2oc(-c3ccccc3)nc2c1)c1ccc2c(c1)OCCO2	none
COc1ccc(OCc2ccc(/C=N\NC(=O)c3sccc3C)o2)cc1	hgDAF-12 ag 13.9 | hgDAF12 conf inactive | LXR ag 2 inactive
CN(C)C=Nc1ccc(Cl)c(Cl)c1	none
COc1ccc(-c2cc(=O)c3cc(C)ccc3[nH]2)cc1	hgDAF-12 ag 15.7, hcDAF12 agonist 5.7 | hgDAF12 conf 16.0 | LXR ag 2 inactive
CCCCCCCCN1C(=O)N2Cc3cc(F)ccc3C2CS1(=O)=O (stereo not drawn)	none (no result: DAX1 inh-1)
Cc1ccc2nc(-c3ccc(SCC(=O)Nc4ccc5c(c4)OCCO5)nc3)[nH]c2c1	hgDAF-12 ag 20 | hgDAF12 conf 21 | LXR ag 2 inactive
Nc1ccccc1SCc1cn2cccnc2n1	hgDAF-12 ag 14.1 | hgDAF12 conf inactive | LXR ag 2 inactive
O=C(NCCc1ccccc1)c1c(F)cccc1F	hgDAF-12 ag 14, DAX1 inh-2 3.9 | hgDAF12 conf 12 | LXR ag 2 inactive
Cc1cc(NC(=O)c2nn3cccnc3c2Cl)no1	hgDAF-12 ag 13.6 | hgDAF12 conf 14.6 | LXR ag 2 inactive
O=C(OCC#CCSc1nnc(-c2cccc3ccccc23)o1)c1ccncc1	none (no result: DAX1 inh-1, DAX1 inh-2)
COc1ccc(-c2cc(=O)c3c(O)cc(O)cc3o2)cc1	hgDAF-12 ag 13.3, DAX1 inh-2 4.1 | hgDAF12 conf 14.7 | LXR ag 2 inactive
COc1ccc(C(=O)Nc2nc3cc4c(cc3s2)OCO4)c(OC)c1	hgDAF-12 ag 16.9 | hgDAF12 conf 16.6 | LXR ag 2 inactive
Cc1ccnc(NC(=O)C2COc3ccccc3O2)c1 (stereo not drawn)	hgDAF-12 ag 14, DAX1 inh-2 3.8 | hgDAF12 conf 17 | LXR ag 2 inactive
C[C@@H]1ON(C)[C@H]2C[C@H]3c4[nH]c5c(-c6cccc(F)c6)cccc5c4CCN3C(=O)[C@@H]12	none (no result: DAX1 inh-1)
CC(C)(C)c1ccc(S(=O)(=O)NCC2CCN(C(=O)C(=O)c3cccs3)CC2)cc1	none (no result: DAX1 inh-1)
O=C(O)c1ccc(/C=C/c2ccc3cccc(O)c3n2)cc1	hgDAF-12 ag 14.9 | hgDAF12 conf 11.4 | LXR ag 2 inactive
CCOC(=O)C1CCCN(C(=O)c2ccc3nc(-c4cccc(OC)c4)oc3c2)C1 (stereo not drawn)	hgDAF-12 ag 14 | hgDAF12 conf 12 | LXR ag 2 inactive
Cc1ccccc1C(=O)N1CCC[C@@H]1C(=O)N1CCC[C@H]1C(=O)NCc1ccccc1	none (no result: DAX1 inh-1)
Cc1nc2cc(NCc3ccc(Cl)cc3)ccc2n1C	DAX1 inh-1 4.7, hgDAF-12 ag 13.6, ssDAF12 agonist 1.6 | hgDAF12 conf 14.1 | LXR ag 2 inactive

Screens as filed in PubChem.
